# Assay results as given in PubChem BioAssay (NCI).
# The panel holds about 79,000 compounds, 15% with a hit somewhere; the sample as a whole holds those more often. Unmarked numbers belong to inactive results. Calls of active or inactive are those of the source. Rule as the data show it: active = growth inhibition above about 70%; inactive = the rest.
# What was measured:
# [1] = NCI Yeast Anticancer Drug Screen. Data for the rad50 strain (AID 155);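 also: 0% = growth of vehicle-only cultures of the same strain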; conditions: S. cerevisiae rad50 strain growth inhibition; at 50.0 µM; stronger effect = higher value
# Procedure, shortened: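 Inhibition values express reduced yeast growth in compound-treated cultures relative to vehicle-treated controls.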
# [2] = NCI Yeast Anticancer Drug Screen. Data for the mec2-1 strain (AID 157); conditions: S. cerevisiae mec2-1 strain, at 50.0 µM, stronger effect = higher value
# Procedure, shortened: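 Yeast mec2-1 mutant treated with compound. Readout: growth inhibition vs vehicle controls.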
# [3] = NCI Yeast Anticancer Drug Screen. Data for the cln2 rad14 strain (AID 165);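 also: 0% = growth equal to vehicle treated cultures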; conditions: S. cerevisiae cln2 rad14 strain, at 50.0 µM, stronger effect = higher value
# Procedure, shortened: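 cln2 rad14 yeast strain; compound exposure; growth inhibition read vs vehicle controls.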
# [4] = NCI Yeast Anticancer Drug Screen. Data for the bub3 strain (AID 167); conditions: S. cerevisiae bub3 mutant strain, at 50.0 µM, stronger effect = higher value
# Procedure, shortened: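 Steps: expose the mutant yeast strain to compound; grow alongside vehicle-treated cultures; measure growth; express inhibition against the vehicle cultures.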
# [5] = NCI Yeast Anticancer Drug Screen. Data for the mlh1 rad18 strain (AID 175); conditions: S. cerevisiae mlh1 rad18 strain growth inhibition; at 50.0 µM; stronger effect = higher value
# Procedure, shortened: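 Yeast w/ defined DNA-repair lesions; compound exposure; growth vs vehicle controls → % inhibition.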
# [6] = NCI Yeast Anticancer Drug Screen. Data for the sgs1 mgt1 strain (AID 161);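 also: 0% = growth of cultures given vehicle only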; conditions: S. cerevisiae sgs1 mgt1 strain, at 50.0 µM, stronger effect = higher value
# Procedure, shortened: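 Inhibition of yeast growth, normalised to vehicle-treated controls, is reported for a strain bearing genetic alterations in DNA damage repair.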
Compound,growth inhibition [1],growth inhibition [2],growth inhibition [3],growth inhibition [4],growth inhibition [5],growth inhibition [6]
CN1CCN(Cc2oc(CO)cc(=O)c2O)CC1,-3.8%,-22.9%,12.2%,16.8%,-7.65%,–
COc1ccc(N2N=NN(C(C)C)/C2=C(/Cl)c2nnnn2-c2ccc(OC)cc2)cc1,25.8%,42.9%,19.1%,24.9%,39.3%,–
S=C1Cc2c(-c3ccccc3)cc(-c3ccc(Cl)cc3)nc2-c2ccccc2N1,8.75%,-3.85%,2.55%,6.75%,-4.25%,–
O=C(O)C12CCCCC1CCCC2 (centres undefined),11.4%,31.2%,26.1%,-0.75%,10.7%,–
O=c1[nH]c(Nc2ccccc2)nc2c1ncn2CC(O)CSCCO (centres undefined),16.1%,13.2%,8.45%,10.4%,-27.4%,–
CCN(CC)C(=S)N/N=C/c1ccccn1,89.5% (active),92% (active),89.2% (active),89.8% (active),90.3% (active),–
Cc1cc2nc(Cl)n(C3OC(CO)C(O)C3O)c2cc1C (centres undefined),16.6%,-7.15%,4.8%,-1%,12.8%,–
CCN(CC)c1c(C)nnn1C1OC(COC(C)=O)C(OC(C)=O)C(OC(C)=O)C1OC(C)=O (centres undefined),-0.8%,-10.9%,3.15%,11.8%,-12%,–
O=[N+]([O-])c1ccc(-c2cn(-c3ccc(Cl)cc3)cn2)cc1,2.75%,-4.15%,3.35%,-1.85%,-5.7%,–
C=C1C(=O)O[C@H]2C1[C@H](OC(=O)/C(C)=C\COC(C)=O)C[C@]1(CO1)[C@@H]1[C@H](O)[C@H]3O[C@@]3(C)[C@@H]12 (some centres undefined),-5.95%,-26.4%,-1%,-52%,-2.05%,–
COC(=O)c1nn(-c2ccccc2)c(=O)cc1N=[N+]=[N-],-31%,-5.2%,-12.8%,-14.2%,-54.4%,–
C=C1C(=O)O[C@H]2C[C@@H]1C(=O)C/C(C)=C/CC/C(C)=C/CC[C@@]2(C)OCSC,18.9%,-5%,26.9%,–,13.7%,39%
CCOC(=O)NN(C(=O)OCC)C(C(=O)c1ccccc1)N(NC(=O)OCC)C(=O)OCC,27.6%,9.9%,46.4%,20.9%,22.4%,–
CC(=O)OCC1OC(N2C(c3ccccc3)=CC(c3ccco3)C(C#N)=C2S)C(OC(C)=O)C(OC(C)=O)C1OC(C)=O (centres undefined),0.95%,-11.2%,12.7%,2.05%,27.2%,–
CSc1nc(-c2ccc([N+](=O)[O-])cc2)oc1/N=C/c1ccc([N+](=O)[O-])cc1,-8.45%,-9.65%,-29.1%,3%,4.35%,–
CCN(c1ccccc1)c1cc2c(cc1[N+](=O)[O-])no[n+]2[O-],97.1% (active),96.9% (active),96.6% (active),98.1% (active),97.1% (active),–
C/C=C(\CC)C(C)(C#N)C(=O)OCC (centres undefined),-13.3%,-33.3%,-3.45%,-27.8%,-29.1%,–
CC(C)N(C(=O)C1C2CCC(CC2)C1C(=O)N(C(C)C)C(C)C)C(C)C (centres undefined),2.4%,17.5%,-0.9%,27.6%,20.7%,–
N#Cc1c(N2CCCC2)ncn(Cc2ccccc2)c1=S,-10.9%,-15.1%,-25.1%,-5.1%,-0.2%,–
CCCCCC(=O)/C=C/Sc1n[nH]c(=O)[nH]c1=O,60.5%,41.1%,27.9%,55%,62.1%,–
CCCc1cccc[n+]1CC(=O)c1ccccc1,5.65%,11.1%,-51.5%,25.4%,-1.65%,–
O=C(C(=O)c1ccccc1)c1ccccc1,9.35%,-0.75%,-22.1%,9.9%,-1.15%,–
O=[N+]([O-])c1ccc(CCCc2ccc([N+](=O)[O-])cc2)cc1,39.6%,7.35%,-41.2%,11.6%,15.1%,–

Compound,growth inhibition [1],growth inhibition [2],growth inhibition [3],growth inhibition [4],growth inhibition [5],growth inhibition [6]
O=C(NNc1nc(N2CCOCC2)nc(N2CCOCC2)n1)c1ccccc1,16.6%,5.15%,15.3%,-5.05%,-4.3%,–
CCCCCCCCN(CCCCCCCC)CC(O)c1cc(-c2ccccc2)nc2c(-c3ccccc3)cccc12 (centres undefined),46.8%,32.5%,51.1%,26.1%,48.5%,–
c1ccc(-c2nc3ccccc3n2CCc2ccncc2)nc1,11%,10.4%,-14%,3.2%,20.9%,–
CCOC(C#CC(=O)C(C)C)OCC,-17.2%,3.15%,2.25%,27.4%,19.4%,–
CCOC(=O)COc1cc2c(cc1C(C)c1ccc(OCc3ccccc3)c(OC)c1)OCO2 (centres undefined),-0.95%,-7.55%,10.6%,-7.4%,-6.3%,–
O=C(C#CP(=O)(O)c1ccccc1)c1ccccc1,22.5%,16.4%,17.5%,-17.6%,3.05%,–
COc1cccc(-c2cc(=O)c3cccc(CC(=O)O)c3o2)c1,5.9%,-4.9%,2.85%,-2.35%,-30.9%,–
CC(=O)CCCO,-1.6%,-5.75%,-9.4%,19.1%,-0.9%,–
C=CCCCCCCCCC(=O)OC1CCCCC1,-9.25%,0.2%,-23.1%,15.4%,6.15%,–
CC1(C)CC(=O)c2c(N)n[nH]c2C1,-0.35%,3.1%,-2.2%,1.35%,-15%,–
O=c1cc[nH]c2cc(C(F)(F)F)ccc12,-26.4%,-39%,10.1%,-25.9%,-34%,–
Nc1ccc(C(=O)CC(N)C(=O)O)cc1O (centres undefined),-9.7%,21.4%,-17.9%,6.95%,11.3%,–
O=C(NC1CC1)C1CC1,-20.2%,–,-17.4%,–,-1.35%,-1.45%
Cc1cccc(NC(=O)Oc2cc(C)c(Cl)cc2C(C)C)c1,93% (active),–,93.3% (active),98.5% (active),98% (active),96.8% (active)
O=C(CCCn1ccnc1[N+](=O)[O-])NCCn1cncc1[N+](=O)[O-],0.65%,–,7.6%,0.25%,-9.9%,5.9%
O=C1CSC(c2cccc(F)c2)N1CCN1C(=O)CSC1c1cccc(F)c1 (centres undefined),27.7%,–,20.6%,2.4%,-7.5%,9.65%
N/N=C(/C(=O)Nc1cccc(Cl)c1)C(C(=O)c1ccc(O)cc1O)C1OC(=O)c2ccccc21 (centres undefined),-17.4%,–,0.85%,6.1%,20.1%,-8.1%
COC(=O)c1ccccc1-c1ccccc1C(=O)OC,7.75%,–,25.8%,15.4%,13.7%,10.8%
S=C1CSc2c(cnc3ccccc23)N1,-4.05%,–,18.8%,18.2%,6.95%,7%
CC(=O)NCc1cccc([N+](=O)[O-])c1,18.4%,–,2.45%,17.7%,13.2%,27.3%
CCSC(SCC)C(NC(C)=O)C(O)C(O)COC(=O)c1ccccc1 (centres undefined),6.05%,–,12%,1.35%,25.2%,17.4%
CN1C(=O)CC2(C)c3cc(O)ccc3N(C)C12 (centres undefined),53.6%,–,64.3%,32.6%,-81.7%,54.5%
